Shown are actives, neighbours in structure and some others; about 21% of the full set was active somewhere.
DT40 TDP1 no CPT: qHTS for Inhibitors of human tyrosyl-DNA phosphodiesterase 1 (TDP1): qHTS in cells in absence of CPT. DT40 Tdp1-/- hTDP1 cells, no CPT, ATP luminescence, 48 h. hit rate 15% among 420,000. Potency, µM (doses to about 46.2 µM), hits mostly inhibitors; also: nearly all actives have a fitted effect of over 55% in size
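Readout: luminescence from CellTiter-Glo after 30 min in the dark at RT. Cells: DT40 Tdp1-/- with stable hTDP1, 400/well. Exposure: compounds alone, ≥48 hr, 37 °C.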
ELG1 repair inh: inhibitors of ELG1-dependent DNA repair in HEK293T cells | HEK293T ELG1-luciferase reporter, luminescence, 16 h; DNA damage induced by 5-fluorouridine | Potency, µM (doses to about 46.1 µM), hits mostly inhibitors | hit rate 2.3% among 330,000 | AID 504467; also: nearly all actives have a fitted effect of over 55% in size
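Cells (2,000 per well) received 5-fluorouridine plus test compound or DMSO and were incubated 16 hr at 37 °C, 5% CO2. Luciferase activity was read by luminescence 30 min after ONE-Glo addition; signal suppression marked inhibition of damage-induced ELG1 function.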
RORgamma inh: blocks mouse ROR gamma transcriptional activity; hit rate 5.4% among 310,000; Drosophila S2 Gal4-RORgamma UAS-luciferase reporter, 20 h; P51450; Potency, µM (titrated, usually from 53.6 µM), actives largely listed as inhibitors; also: nearly all actives have a fitted effect of over 60% in size
Target sequence (P51450 whole entry, looked up, the tested form may be a part): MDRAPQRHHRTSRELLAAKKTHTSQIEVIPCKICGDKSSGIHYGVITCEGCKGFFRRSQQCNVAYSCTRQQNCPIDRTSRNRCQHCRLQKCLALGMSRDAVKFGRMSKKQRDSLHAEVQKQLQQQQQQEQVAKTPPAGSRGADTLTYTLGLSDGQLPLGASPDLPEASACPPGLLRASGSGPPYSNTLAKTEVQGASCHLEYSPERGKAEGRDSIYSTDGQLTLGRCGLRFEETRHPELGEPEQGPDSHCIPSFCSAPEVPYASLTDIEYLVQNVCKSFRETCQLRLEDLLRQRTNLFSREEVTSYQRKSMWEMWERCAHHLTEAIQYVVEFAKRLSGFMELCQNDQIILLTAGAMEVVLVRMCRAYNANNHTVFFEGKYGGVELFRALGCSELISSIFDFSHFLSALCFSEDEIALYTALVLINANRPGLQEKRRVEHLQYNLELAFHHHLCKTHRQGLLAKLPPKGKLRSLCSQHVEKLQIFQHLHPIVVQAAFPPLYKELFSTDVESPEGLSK
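Drosophila S2 cells stably expressing Gal4-DBD/mouse RORγ fusion under metallothionein promoter plus UAS-luciferase; compound 1 h, then 700 uM CuSO4 induction for 20 h at ambient temperature; inhibition read as reduced luminescence.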
VP16 counter: inhibits Gal4-VP16 luciferase reporter, ROR gamma counter-screen; Potency, µM (top dose mostly 53.6 µM), most hits filed as inhibitors; Drosophila S2 Gal4-VP16 UAS-luciferase, luminescence, 20 h; AID 2546; hit rate 3.5% among 310,000;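 also: Gal4-VP16 expression switched on by copper sulfate through the metallothionein promoter; nearly all actives have a fitted effect of over 50% in size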
DT40 TDP1 CPT: growth inhibition of DT40 Tdp1-/-;hTDP1 cells with camptothecin (screen for TDP1 inhibitors). hit rate 12% among 420,000. Potency, µM (top dose mostly 46.2 µM), usual class: inhibitors. chicken DT40 Tdp1-/-;hTDP1 cells + 20 nM CPT, ATP luminescence, 48 h; also: nearly all actives have a fitted effect of over 55% in size
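Cell growth measured by CellTiter-Glo luminescence after a minimum 48 h, 37 C compound exposure with 20 nM CPT in Tdp1-knockout DT40 cells stably expressing hTDP1, seeded 400/well; qHTS titration format.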
IL-1B inflam inh: inflammasome signaling inhibition, IL-1 beta readout | THP-1 LPS/ATP IL-1B secretion, AlphaLISA, 16 h; stronger effect = lower value | activity change, % at 57.5 µM | hit rate 4.7% among 360,000 | AID 743279; in the data active = activity change below about -50%; inconclusive = mostly about -30% to -49%
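THP-1 cells pretreated 1 hr with compounds (up to 57.5 uM final), then stimulated with LPS (250 ng/mL final) plus ATP (1.25 mM final); secreted IL-1B measured by AlphaLISA after 16 hr, decreased signal indicating inhibition.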
A number is an active result; i = inactive; ? = inconclusive; nt = no result shown; [ ] = remark or other dose. Unless noted, calls follow the shape of the dose curve; as a rule, active = well fitted curve in the direction sought with a large enough effect; inconclusive = small, poorly fitted or top-dose-only effect, or another doubt; inactive = no such curve, though single readings can be large; an effect the other way counts as inactive or inconclusive.

SMILES	DT40 TDP1 no CPT	ELG1 repair inh	RORgamma inh	VP16 counter	DT40 TDP1 CPT	IL-1B inflam inh
COC(=O)N1CCC[C@@]2(CCN(C(=O)Nc3cccc(C#N)c3)C2)C1	0.0461µM	nt	i	i	?	nt
O=C(COC(=O)c1ccc2ncsc2c1)NCc1ccccc1Cl	i	?	nt	nt	i	i
COc1ccc(-c2cc(-c3ccccc3)nc(N3CCCC3)n2)cc1OC	i	i	i	i	i	i
COC(=O)c1cncn1Cc1ccccc1	i	nt	nt	nt	i	i
CC1=CC2=NC(=O)/C(=C\c3cn(C)c4ccccc34)C(=N)N2O1	i	i	i	i	i	i
CN(C(=O)c1cccc(Nc2ccc(-c3ccc4c(c3)OCCO4)nn2)c1)C1CCCCC1	23.1µM	?	i	?	23.1µM	i
COC(=O)c1ccc2nc(NC(=O)C3CC3)sc2c1	?	?	8.9µM	?	i	i
NC(=O)CC(NC(=O)Cc1ccc(Br)cc1)c1ccc(NC2CCCC2)c([N+](=O)[O-])c1 (stereo not given)	?	i	i	i	?	i
C=CCC[C@H](Cc1ccc(F)cc1)C(=O)OC[C@@H](Cc1c[nH]c2ccccc12)NC(=O)[C@@H](CC=C)CC(=O)N[C@H](CO)Cc1ccccc1	15µM	i	nt	nt	18µM	i
COc1ccc(N2CCN(Cc3cc4c(cc3Br)OCCO4)CC2)cc1	?	?	i	i	?	-67.7
CCOC(=O)C1=C[C@@H](C2CCCC2)N(S(=O)(=O)c2ccc([N+](=O)[O-])cc2)[C@H]1c1ccccc1	12µM	nt	nt	nt	21µM	i
COC(=O)c1ccc(-c2ccc(/C=N/NC(=O)Cc3nnc(N)s3)o2)cc1	?	i	i	i	i	-85.7
COC(=O)Nc1ccc(S(=O)(=O)N2CCCc3ccccc32)cc1	2.3µM	i	i	i	2.6µM	i
Cc1cccc(N2CCN(C(=O)CS(=O)(=O)Cc3nc(-c4ccccc4C)oc3C)CC2C)c1 (stereo not given)	?	nt	nt	nt	15µM	nt
CCN(CC)c1ccc(C(=O)NC(=S)N2CCN(Cc3ccc4c(c3)OCO4)CC2)cc1	i	i	6.31µM	7.08µM	?	i
Cc1sc2ncn(CC(=O)N3CCN(c4ccc(F)cc4)CC3)c(=O)c2c1S(=O)(=O)N1CCCCC1	16µM	nt	nt	nt	16µM	nt
COc1cc2[nH]c(=S)n(Cc3ccccc3)c(=O)c2cc1OC	?	i	3.16µM	5.01µM	?	i
COc1ccc(-n2cc(C(=O)NCCc3ccc(C)cc3)c3ccccc3c2=O)cc1	20.6µM	nt	nt	nt	?	nt
CC(=O)Nc1ccc(S(=O)(=O)Nc2nc3ccccc3nc2-n2ccc(=NC(=O)c3ccc(F)cc3)cc2)cc1	i	i	i	i	i	i
O=C(Nc1ccncc1)c1ccc(Cl)c(Cl)c1	12µM	i	?	i	i	?
CCOC(=O)C1=C(CNCc2ccc(C)cc2)NC(=O)NC1c1cc(C)ccc1C (stereo not given)	?	?	i	i	20µM	i
Cn1c(SCC2CCCO2)nnc1C1CCN(Cc2ccco2)CC1 (stereo not given)	i	nt	nt	nt	i	nt
CC(=O)Nc1cccc(NC(=O)c2ccc3c(c2)CCN3S(=O)(=O)c2ccccc2)c1	?	i	i	i	?	?
N#Cc1ccc(NC(=O)Nc2cccc(C#N)c2)cc1	6.5µM	?	i	i	6.5µM	i
O=C(CSc1nc2ccc(Cl)cc2[nH]1)Nc1ccc2[nH]c(=O)[nH]c2c1	i	i	nt	nt	i	i
SMILES	DT40 TDP1 no CPT	ELG1 repair inh	RORgamma inh	VP16 counter	DT40 TDP1 CPT	IL-1B inflam inh
CCCc1cnc2c(c1SCC(=O)Nc1ccccc1OCC)c(=O)n(C)c(=O)n2C	i	nt	nt	nt	i	nt
COc1cc(C(C[N+](=O)[O-])c2c(N)n(C)c(=O)n(C)c2=O)ccc1O (stereo not given)	6.5µM	i	14µM	i	6.5µM	i
COc1ccc(C(=O)O)cc1S(=O)(=O)Nc1ccc2cn[nH]c2c1	i	i	nt	nt	i	i
OC(c1ccc2c(c1)OCO2)c1ncc(-c2ccc(Cl)cc2)[nH]1 (stereo not given)	?	nt	nt	nt	?	i
CCn1c2ccccc2c2cc(/C=N/O)ccc21	?	?	i	i	?	i
COc1ccc(C)cc1NC(=O)CNc1ccccc1CN(C)C1CCCCC1	?	?	i	i	18.4µM	i
CCC(C(=O)O/N=C(\N)c1ccccc1)c1ccccc1 (stereo not given)	i	i	i	i	i	i
Cc1occc1C(=O)O/N=C(\N)c1ccccc1	?	?	?	10µM	?	nt
CCOc1ccc(Br)cc1S(=O)(=O)Nc1ccc(NC(=O)c2ccccc2F)cc1	16.4µM	i	?	i	?	i
